The values that follow come from PubChem BioAssay (EPA / NIEHS).

Holding throughout (conditions): mRNA level, 48 h; actives raise or lower the signal
Read-out in assay [1]: Cyclin D1 (CCND1), CCND1 (gene 595)
In words: LTEA_HepaRG_CCND1: Life Technologies and Expression Analysis (LTEA) Assay for Cyclin D1 (CCND1) using HepaRG (AID 2283451). In short, it runs like this: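 Differentiated human HepaRG cells in serum-free induction medium were exposed 48 h to eight half-log concentrations up to 100 uM in 0.5% DMSO; mRNA quantified by TaqMan qRT-PCR, normalized to ACTB, GAPDH, POLR2A, fitted bidirectionally versus DMSO.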

Read-out in assay [2]: catalase (CAT), CAT (gene 847)
In words: LTEA_HepaRG_CAT: Life Technologies and Expression Analysis (LTEA) Assay for catalase (CAT) using HepaRG (AID 2283452). In short, it runs like this: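 HepaRG cells in serum-free induction medium, 0.5% DMSO vehicle, exposed 48 h in duplicate over 8 half-log concentrations from 100 uM. CAT mRNA measured by qRT-PCR, normalized to ACTB, GAPDH, POLR2A; bidirectional fit versus DMSO.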

Read-out in assay [3]: flavin-containing dimethylaniline monooxygenases 3 (FMO3), FMO3 (gene 2328)
Description: LTEA_HepaRG_FMO3: Life Technologies and Expression Analysis (LTEA) Assay for flavin-containing dimethylaniline monooxygenases 3 (FMO3) using HepaRG (AID 2283453). In a few lines: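 HepaRG, 48 h exposure, 8-pt half-log series from 100 uM, 0.5% DMSO vehicle, duplicates; FMO3 transcript by Fluidigm TaqMan qRT-PCR, housekeeping-normalized; gain/loss fit vs DMSO.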

Read-out in assay [4]: Cytochrome P450 (CYP1A1), CYP1A1 (gene 1543)
Description: LTEA_HepaRG_CYP1A1: Life Technologies and Expression Analysis (LTEA) Assay for Cytochrome P450 (CYP1A1) using HepaRG (AID 2283454). In a few lines: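 Differentiated HepaRG cells in serum-free induction medium were exposed in duplicate for 48 h to eight half-log concentrations up to 100 uM in 0.5% DMSO. CYP1A1 mRNA was quantified by TaqMan qRT-PCR, normalized to ACTB, GAPDH and POLR2A.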

Read-out in assay [5]: CFLAR gene, CFLAR (gene 8837)
Description: LTEA_HepaRG_CFLAR: Life Technologies and Expression Analysis (LTEA) Assay for CFLAR gene using HepaRG (AID 2283455). In a few lines:
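Differentiated HepaRG cells in serum-free induction medium were exposed 48 h in duplicate to eight half-log concentrations up to 100 uM in 0.5% DMSO; mRNA measured by TaqMan qRT-PCR, normalized to ACTB, GAPDH, POLR2A; bidirectional fitting versus DMSO.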

Read-out in assay [6]: Forkhead box O1 (FOXO1), FOXO1 (gene 2308)
Description: LTEA_HepaRG_FOXO1: Life Technologies and Expression Analysis (LTEA) Assay for Forkhead box O1 (FOXO1) using HepaRG (AID 2283456). In a few lines: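 Differentiated HepaRG cells, in serum-free induction medium with 0.5% DMSO, exposed 48 h in duplicate to 8-point half-log series from 100 uM. FOXO1 mRNA measured by TaqMan qRT-PCR, normalized to ACTB, GAPDH, POLR2A; bidirectional fit versus DMSO.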

Read-out in assay [7]: growth arrest and DNA damage 45 (GADD45A), GADD45A (gene 1647)
Description: LTEA_HepaRG_GADD45A: Life Technologies and Expression Analysis (LTEA) Assay for growth arrest and DNA damage 45 (GADD45A) using HepaRG (AID 2283458). In short, it runs like this: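 Human HepaRG liver cells are treated in duplicate for 48 h with chemicals in 0.5% DMSO, highest concentration 100 uM. Expression is read by qRT-PCR and analyzed in both directions against vehicle.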

Read-out in assay [8]: Forkhead box O3 (FOXO3), FOXO3 (gene 2309)
Description: LTEA_HepaRG_FOXO3: Life Technologies and Expression Analysis (LTEA) Assay for Forkhead box O3 (FOXO3) using HepaRG (AID 2283459). In a few lines:
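Differentiated human HepaRG cells, 48 h post-plating, exposed in duplicate for 48 h in serum-free induction medium; 8-point half-log series from 100 uM in 0.5% DMSO. FOXO3 mRNA by TaqMan qRT-PCR, normalized to ACTB/GAPDH/POLR2A; bidirectional fit versus DMSO.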

Read-out in assay [9]: growth arrest and DNA damage 45 (GADD45B), GADD45B (gene 4616)
In words: LTEA_HepaRG_GADD45B: Life Technologies and Expression Analysis (LTEA) Assay for growth arrest and DNA damage 45 (GADD45B) using HepaRG (AID 2283461). In short, it runs like this: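 Differentiated HepaRG cells, plated 48 h then switched to serum-free induction medium, were exposed 48 h in duplicate to eight half-log concentrations from 100 uM in 0.5% DMSO; mRNA quantified by qRT-PCR, normalized to ACTB/GAPDH/POLR2A, bidirectional fit versus DMSO.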

Read-out in assay [10]: ABC Transporter (ABCC3), ABCC3 (gene 8714)
In words: LTEA_HepaRG_ABCC3: Life Technologies and Expression Analysis (LTEA) Assay for ABC Transporter (ABCC3) using HepaRG (AID 2283462). In a few lines:
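HepaRG cells in serum-free induction medium were exposed for 48 h in duplicate to 8-point half-log concentrations topping at 100 uM in 0.5% DMSO. ABCC3 mRNA was measured by qRT-PCR normalized to ACTB, GAPDH and POLR2A, with bidirectional fitting versus DMSO.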

Read-out in assay [11]: ABC Transporter (ABCB11), ABCB11 (gene 8647)
Description: LTEA_HepaRG_ABCB11: Life Technologies and Expression Analysis (LTEA) Assay for ABC Transporter (ABCB11) using HepaRG (AID 2283463). In a few lines: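 Differentiated human HepaRG cells in serum-free induction medium, dosed in duplicate for 48 h. Eight-point half-log series from 100 uM in 0.5% DMSO; ABCB11 mRNA by qRT-PCR, normalized to ACTB, GAPDH, POLR2A, fitted bidirectionally versus DMSO.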

Read-out in assay [12]: ABC Transporter (ABCC2), ABCC2 (gene 1244)
Description: LTEA_HepaRG_ABCC2: Life Technologies and Expression Analysis (LTEA) Assay for ABC Transporter (ABCC2) using HepaRG (AID 2283464). In short, it runs like this:
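HepaRG cells were plated 48 h, switched to serum-free induction medium, then exposed in duplicate for 48 h to 8 concentrations (top 100 uM, half-log steps, 0.5% DMSO). ABCC2 mRNA was measured by qRT-PCR normalized to ACTB/GAPDH/POLR2A; bidirectional fitting versus DMSO.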

Read-out in assay [13]: Broad substrate specificity ATP-binding cassette transporter ABCG2 (Homo sapiens) (UniProt Q9UNQ0)
Description: LTEA_HepaRG_ABCG2: Life Technologies and Expression Analysis (LTEA) Assay for ABC Transporter (ABCG2) using HepaRG (AID 2283465). In a few lines:
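Differentiated HepaRG cells were exposed for 48 h in serum-free induction medium to 8 half-log concentrations, top 100 uM, in 0.5% DMSO. ABCG2 mRNA was measured by qRT-PCR, normalized to ACTB, GAPDH and POLR2A, with bidirectional fitting versus DMSO.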

Read-out in assay [14]: ATP-citrate lyase (ACLY), ACLY (gene 47)
Description: LTEA_HepaRG_ACLY: Life Technologies and Expression Analysis (LTEA) Assay for ATP-citrate lyase (ACLY) using HepaRG (AID 2283466). In a few lines: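 Differentiated HepaRG cells exposed 48 h in serum-free induction medium to eight half-log concentrations up to 100 uM in 0.5% DMSO, duplicates. Transcript measured by Fluidigm TaqMan qRT-PCR, normalized to ACTB, GAPDH, POLR2A; bidirectional fit versus DMSO.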

Read-out in assay [15]: Peroxisomal acyl-coenzyme A oxidase 1 (ACOX1) gene, ACOX1 (gene 51)
In words: LTEA_HepaRG_ACOX1: Life Technologies and Expression Analysis (LTEA) Assay for Peroxisomal acyl-coenzyme A oxidase 1 (ACOX1) gene using HepaRG (AID 2283467). In a few lines:
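HepaRG cells, plated 48 h then switched to serum-free induction medium, were exposed in duplicate for 48 h to 8-point half-log concentrations up to 100 uM in 0.5% DMSO. ACOX1 mRNA was measured by qRT-PCR, normalized to ACTB/GAPDH/POLR2A, and fitted bidirectionally versus DMSO.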

Read-out in assay [16]: Bcl-2 (BAD) gene, BAD (gene 572)
Description: LTEA_HepaRG_BAD: Life Technologies and Expression Analysis (LTEA) Assay for Bcl-2 (BAD) gene using HepaRG (AID 2283469). In a few lines:
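Differentiated HepaRG cells were exposed in duplicate in 0.5% DMSO for 48 h to eight-point half-log concentrations up to 100 uM. BAD mRNA was measured by Fluidigm TaqMan qRT-PCR, normalized to ACTB, GAPDH and POLR2A, and fitted bidirectionally against DMSO.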

Read-out in assay [17]: Bcl-2 (BAX) gene, BAX (gene 581)
In words: LTEA_HepaRG_BAX: Life Technologies and Expression Analysis (LTEA) Assay for Bcl-2 (BAX) gene using HepaRG (AID 2283470). In a few lines: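 Concentration-response endpoint fitted in both directions relative to 0.5% DMSO vehicle. Human HepaRG cultures receive test chemicals for 48 h at up to 100 uM; BAX mRNA is quantified by qRT-PCR against housekeeping genes.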

Read-out in assay [18]: ABC Transporter (ABCB1), ABCB1 (gene 5243)
Description: LTEA_HepaRG_ABCB1: Life Technologies and Expression Analysis (LTEA) Assay for ABC Transporter (ABCB1) using HepaRG (AID 2283460). In a few lines:
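HepaRG cells exposed in duplicate for 48 h in serum-free induction medium to eight half-log concentrations up to 100 uM in 0.5% DMSO. ABCB1 mRNA quantified by qRT-PCR, normalised to ACTB, GAPDH and POLR2A; fitted bidirectionally versus DMSO.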

Read-out in assay [19]: Alkaline Phosphatase, Placental (ALPP) gene, ALPP (gene 250)
Description: LTEA_HepaRG_ALPP: Life Technologies and Expression Analysis (LTEA) Assay for Alkaline Phosphatase, Placental (ALPP) gene using HepaRG (AID 2283468). In short, it runs like this:
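Differentiated human HepaRG cells were plated and cultured 48 h, then exposed in duplicate for 48 h in serum-free induction medium to eight half-log concentrations from 100 uM in 0.5% DMSO. ALPP mRNA was measured by TaqMan qRT-PCR, normalized to ACTB, GAPDH, POLR2A.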

The term AC50 denotes the concentration at which the activity in the assay is half-maximal.

SMILES strings stand for the structures. Active and inactive are the calls of the source. Rule for the calls: active = hit-call score of the fitted dose curve at least 0.9, where 1 is the maximum; inactive = score below 0.9.

Chain of Broad substrate specificity ATP-binding cassette transporter ABCG2 (Homo sapiens) (Q9UNQ0 whole entry, looked up): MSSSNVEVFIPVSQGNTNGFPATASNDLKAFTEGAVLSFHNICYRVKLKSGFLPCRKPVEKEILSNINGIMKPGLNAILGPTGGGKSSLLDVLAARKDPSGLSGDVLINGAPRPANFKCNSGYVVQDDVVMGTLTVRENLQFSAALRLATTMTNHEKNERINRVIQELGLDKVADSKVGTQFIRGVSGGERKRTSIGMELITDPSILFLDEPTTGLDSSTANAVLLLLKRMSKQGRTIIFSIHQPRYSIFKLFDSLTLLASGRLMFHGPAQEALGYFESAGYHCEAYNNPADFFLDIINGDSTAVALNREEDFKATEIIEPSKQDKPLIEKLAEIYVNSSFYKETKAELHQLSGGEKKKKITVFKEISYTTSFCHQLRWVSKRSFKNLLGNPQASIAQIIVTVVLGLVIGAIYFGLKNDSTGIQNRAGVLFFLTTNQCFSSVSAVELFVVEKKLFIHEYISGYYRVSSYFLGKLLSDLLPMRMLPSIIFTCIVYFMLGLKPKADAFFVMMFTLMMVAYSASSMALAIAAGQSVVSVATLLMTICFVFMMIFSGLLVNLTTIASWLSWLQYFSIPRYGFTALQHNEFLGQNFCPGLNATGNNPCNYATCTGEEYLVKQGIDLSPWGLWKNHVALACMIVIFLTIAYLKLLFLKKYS

In the case of `CC(C)(C)c1cccc(C(C)(C)C)c1O`, the molecule was called inactive in [1], in assay [2], in assay [3], in assay [4], in assay [5] and in assay [6]. Further, the molecule was classed as inactive in assay [7], in assay [8], in assay [9], in assay [10], in assay [11] and in assay [12]. The result in [13], in [14], in assay [15], in assay [16] and in assay [17] was inactive.
Take `CC(=O)NC1(c2cccc(F)c2)CCN(CC[C@@]2(c3ccc(Cl)c(Cl)c3)CN(c3ccccc3)C(=O)CO2)CC1`: the molecule was called inactive in [1], in [2], in assay [6], in assay [7], in assay [8] and in assay [9]. Moreover, the result in assay [13], in [14], in assay [15], in [16] and in assay [17] was inactive. Moreover, the AC50 in [3] was 13.1 µM (active); in assay [4], 20 µM (active); in assay [5], 56.1 µM (active); in assay [18] it was 68.7 µM (active); in assay [11], 20.8 µM (active); in assay [12], 71.9 µM (active). The AC50 in assay [19] is 19.6 µM (active).
`CC(O)CO` (configuration not stated): the call in [1], in assay [2], in [3], in assay [4], in [5] and in assay [6] was inactive. Moreover, the call in assay [7], in [8], in assay [18], in assay [9], in [11] and in assay [12] was inactive. Further, the outcome in [13], in assay [14], in assay [15], in [16] and in assay [17] was inactive.
